High-throughput results as filed in PubChem.
An excerpt weighted towards active compounds, which were near 8.1% of everything screened.
NOMO-1 viab = NOMO-1 AML cell viability reduction, primary screen, STK33 inhibitor project, CellTiter-Glo luminescence; actives 7.5% (n = 37,000); inhibition, % (test concentration not listed); NOMO-1 AML viability, 72 h; in the data active = inhibition above about 80%; inconclusive = no clear call, values can overlap the other calls
Hedgehog inh = Hedgehog pathway signaling inhibitors, primary screen, luminescence, Shh-LIGHT2 cells, Gli-luciferase; Shh-LIGHT2 Gli-luciferase reporter, 30 h; inhibition, % (concentration not given with the values); actives 2.1% (n = 22,000); AID 2313, 2010;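 active = mean inhibition across valid replicates above about 65%, limit read from the data; inconclusive = mean under the limit, yet half or more replicates past it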;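 also: pathway switched on by Shh-conditioned medium diluted 1 in 25 in low serum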
PD-1 reversal = activators reversing PD-1 mediated T-cell inhibition, primary screen, luminescence, primary human CD4 T cells, PD-L1 beads | CellTiter-Glo 96 h | activation, % (test concentration not listed) | 29,000 tested, under 10 active | AID 2316, 2010; call rule not given here
MITF inh = inhibitors of MITF, primary screen, MITF inhibitor project, cell-based, luminescence | TRPM1 promoter luciferase, 24 h | AID 2240, 2010 | inhibition, % (concentration not given with the values) | actives 0.28% (n = 37,000); in the data active = inhibition above about 85%; inconclusive = no clear call, values can overlap the other calls; inactive = below about 68%;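 also: human melanocyte line stably carrying TRPM1 promoter luciferase reporter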
Each line names hits and unclear results; the compound was inactive in the other large screens; ! = repeats disagree.

Cc1ccc(C2=NNC(=O)C(c3cn(CCC#N)c4ccccc34)C2)cc1 (stereo not given)	none (no result: Hedgehog inh)
COc1ccc(-c2cc(=O)c3c(O)c(OC)c(O[C@@H]4O[C@H](CO)[C@@H](O)[C@H](O)[C@H]4O[C@@H]4O[C@@H](C)[C@H](O)[C@@H](O)[C@H]4O)cc3o2)cc1	none
C[C@H]1CN([C@@H](C)CO)C(=O)c2cccc(NS(=O)(=O)c3ccc(F)cc3)c2O[C@H]1CN(C)Cc1ccc(Cl)c(Cl)c1	none
C[C@@H]1CCCCO[C@H](CN(C)C(=O)Nc2ccc(C(F)(F)F)cc2)[C@@H](C)CN([C@H](C)CO)C(=O)c2cc(NC(=O)NC3CCCCC3)ccc2O1	none
CCc1cccc(C)c1NC(=O)CSc1nc2sc3c(c2c(=O)n1C)CCC(C)C3 (stereo not given)	NOMO-1 viab 95 (no result: Hedgehog inh, PD-1 reversal)
C[C@@H]1CN([C@@H](C)CO)C(=O)Cc2cc(NC(=O)Cc3ccccc3)ccc2O[C@@H]1CN(C)Cc1ccc(C(=O)Nc2ccccc2N)cc1	NOMO-1 viab 96 (no result: Hedgehog inh)
Cc1nnc(SCc2nnnn2-c2ccccc2)[nH]c1=O	none (no result: Hedgehog inh, PD-1 reversal)
COc1cc(NC(=S)NC(=O)C(C)Oc2ccc(Cl)cc2Cl)c(OC)cc1Cl (stereo not given)	none (no result: Hedgehog inh)
CCOC(=O)c1c(NC(=O)COc2ccc(Cl)cc2C)sc2c1CCC2	none (no result: Hedgehog inh)
Nc1cc(C(F)(F)F)ccc1Oc1ccc(C2CCCCC2)cc1	NOMO-1 viab 113.4
COc1cc(O)c2c(=O)cc(-c3ccc(OC)c(-c4c(O)cc(O)c5c(=O)cc(-c6ccc(O)cc6)oc45)c3)oc2c1	NOMO-1 viab 108, MITF inh inconclusive (no result: PD-1 reversal)
C[C@H](CO)N1C[C@H](C)[C@H](CN(C)S(=O)(=O)c2ccc(F)cc2)Oc2c(NC(=O)Nc3ccc4c(c3)OCO4)cccc2C1=O	Hedgehog inh 92
C[C@@H]1CN([C@@H](C)CO)C(=O)c2cc(NC(=O)Nc3ccc4c(c3)OCO4)ccc2O[C@H]1CN(C)Cc1ccc(-c2ccccc2)cc1	NOMO-1 viab 116 (no result: Hedgehog inh)
C=C1C(C2(C)C=CC(=O)C(C)(C)C2CC(=O)OC)CC[C@@]2(C)[C@H](c3ccoc3)OC(=O)C3OC132 (stereo not given in full)	NOMO-1 viab 110.4, Hedgehog inh inconclusive (no result: PD-1 reversal)
CCOc1ccc(Cl)cc1S(=O)(=O)n1cnc2ccccc21	NOMO-1 viab 114 (no result: Hedgehog inh, PD-1 reversal)
CSc1ccc2c(c1)C(N1CCN(C)CC1)Cc1ccccc1S2 (stereo not given)	NOMO-1 viab 143!, Hedgehog inh 70
C[C@@H]1CN([C@H](C)CO)C(=O)c2cccc(N(C)C)c2O[C@H]1CN(C)Cc1ccc(C(F)(F)F)cc1	NOMO-1 viab 81
NC(=O)CN1C(=O)C(O)(C2CCc3ccccc3C2=O)c2ccccc21 (stereo not given)	none (no result: Hedgehog inh)
COc1ccccc1CNc1nc2nc(C)cc(C)n2n1	none (no result: Hedgehog inh, PD-1 reversal)
COc1ccc(CN2C(=O)C(O)(CC(=O)c3ccc(Cl)cc3)c3ccccc32)cc1OC (stereo not given)	NOMO-1 viab 112 (no result: Hedgehog inh)
Cc1cccc(NC(=O)c2cccc(C(=O)Nc3cccc(C)c3)c2)c1	none
C[C@H](CO)N1C[C@H](C)[C@H](CN(C)S(=O)(=O)c2ccc(F)cc2)Oc2ccc(NC(=O)Nc3ccc4c(c3)OCO4)cc2CC1=O	NOMO-1 viab 126
C[C@H](CO)N1C[C@H](C)[C@H](CN(C)S(=O)(=O)c2ccc(Cl)cc2)Oc2c(NC(=O)C3CCCCC3)cccc2C1=O	Hedgehog inh 103
Cn1nnnc1SCC(=O)Nc1ccc(N2CCOCC2)c(Cl)c1	none (no result: Hedgehog inh)
C[C@H](CO)N1C[C@H](C)[C@H](CN(C)S(=O)(=O)c2ccc(F)cc2)Oc2c(NC(=O)NC3CCCCC3)cccc2C1=O	Hedgehog inh 93
CC(C(=O)Oc1cccc2cccnc12)N1C(=O)c2ccccc2C1=O (stereo not given)	NOMO-1 viab 127 (no result: Hedgehog inh)
C[C@H](CO)N1C[C@H](C)[C@H](CN(C)Cc2ccc(C(=O)Nc3ccccc3N)cc2)Oc2ccc(NC(=O)Nc3cccc4ccccc34)cc2CC1=O	NOMO-1 viab 141 (no result: Hedgehog inh)
O=C1CC(c2ccccc2)N=C(SCC(=O)Nc2ccc3ccccc3c2)N1 (stereo not given)	none (no result: Hedgehog inh)
CCN(CC(=O)Nc1ccccc1C(F)(F)F)S(=O)(=O)c1ccc(Cl)cc1	none (no result: Hedgehog inh)
CC(Oc1ccc(C(C)(C)C)cc1)C(=O)Nc1ncn[nH]1 (stereo not given)	none (no result: Hedgehog inh)
COc1c(Cl)cc(C(=O)Nc2ccc(S(=O)(=O)Nc3cc(C)nc(C)n3)cc2)cc1Cl	none (no result: Hedgehog inh)
C[C@H](CO)N1C[C@H](C)[C@H](CN(C)S(=O)(=O)c2ccc(Cl)cc2)Oc2ccc(NC(=O)Nc3ccccc3)cc2CC1=O	NOMO-1 viab 111 (no result: PD-1 reversal)
Cc1cc(C)nc(Nc2n[nH]c(CSc3nc4ccccc4s3)n2)n1	none (no result: Hedgehog inh, PD-1 reversal)
C[C@H]1CN([C@@H](C)CO)C(=O)c2cccc(NC(=O)NC3CCCCC3)c2O[C@H]1CN(C)S(=O)(=O)c1ccc(Cl)cc1	NOMO-1 viab 98, Hedgehog inh 112
C[C@@H]1CN([C@H](C)CO)C(=O)Cc2cc(NC(=O)Nc3ccc4c(c3)OCO4)ccc2O[C@@H]1CN(C)Cc1ccc(C(F)(F)F)cc1	NOMO-1 viab 81.0
CC1(C)CC(=O)c2c([nH]c(-c3ccccc3)c2-c2ccccc2)C1	NOMO-1 viab 92
Cc1cc(Cl)ccc1OC(C)C(=O)Nc1cccc(-c2nnc(-c3ccccc3)o2)c1 (stereo not given)	none (no result: Hedgehog inh)
Cc1ccc(S(=O)(=O)Nc2ccc3c(c2)CC(=O)N([C@H](C)CO)C[C@@H](C)[C@H](CN(C)Cc2ccc(C(=O)Nc4ccccc4N)cc2)O3)cc1	none (no result: Hedgehog inh)
CCCS(=O)(=O)/C(C#N)=C/c1sccc1Oc1ccccc1	none
COc1ccc(NC(=O)Nc2ccc3c(c2)CC(=O)N([C@@H](C)CO)C[C@H](C)[C@H](CN(C)S(=O)(=O)c2ccc(F)cc2)O3)cc1	NOMO-1 viab 110 (no result: PD-1 reversal)
Cc1ccc(NC(=O)CN(c2cc(Cl)c(Cl)cc2Cl)S(C)(=O)=O)cc1	none (no result: Hedgehog inh)
COc1ccc(NC(=O)Nc2cccc3c2O[C@H](CN(C)Cc2ccc(C(=O)Nc4ccccc4N)cc2)[C@@H](C)CN([C@H](C)CO)C3=O)cc1	NOMO-1 viab 128 (no result: Hedgehog inh)
OC[C@H]1O[C@@H](n2cnc3c(NCc4ccco4)ncnc32)[C@H](O)[C@@H]1O	NOMO-1 viab 108, Hedgehog inh 98 (no result: PD-1 reversal)
CC(=O)O[C@@]1(C)C[C@@H](O)[C@@H]2C=CO[C@@H](O[C@@H]3O[C@H](CO)[C@@H](O)[C@H](O)[C@H]3O)[C@@H]21	none (no result: NOMO-1 viab, PD-1 reversal, MITF inh)
COc1ccc(S(=O)(=O)N(C)C[C@H]2OCCCC[C@@H](C)Oc3ccc(NS(=O)(=O)c4ccc(Cl)cc4)cc3C(=O)N([C@H](C)CO)C[C@@H]2C)cc1	none (no result: PD-1 reversal)
CC12CCC(CC(=O)c3ccccc3)(CC1)CC2	none (no result: Hedgehog inh)
COc1ccc(NC(=O)Nc2ccc3c(c2)C(=O)N([C@H](C)CO)C[C@H](C)[C@H](CN(C)Cc2ccc(C(=O)Nc4ccccc4N)cc2)O3)cc1	none (no result: Hedgehog inh)
Cc1nc(SC2CCCCN(C(=O)c3ccc(Cl)cc3)C2=O)c2c3c(sc2n1)CCCC3 (stereo not given)	NOMO-1 viab 93
COc1ccc(S(=O)(=O)Nc2ccc3c(c2)CC(=O)N([C@@H](C)CO)C[C@@H](C)[C@@H](CN(C)Cc2ccc(Oc4ccccc4)cc2)O3)cc1	NOMO-1 viab inconclusive
COc1ccccc1CCNC(=O)c1cc(-c2ccccn2)nc2ccc(Br)cc12	none (no result: Hedgehog inh)
N#C/C(=C\Nc1cc(C(F)(F)F)cc(C(F)(F)F)c1)S(=O)(=O)Cc1ccc(Cl)cc1	Hedgehog inh 107
